Experimental data from PubChem BioAssay (NCATS).
Inconclusive results are not listed. Active and inactive are the calls of the source. Calls come from the whole dose curve; as a rule, active = well fitted curve in the direction sought with a large enough effect; inconclusive = small, poorly fitted or top-dose-only effect, or another doubt; inactive = no such curve, though single readings can be large; an effect the other way counts as inactive or inconclusive. Starred links: 1 amine or outer side, 2 acyl side, 3 side chain; linkers in the order of their positions; H or OH if unused. Positions of bridges follow the written chain, without caps; N, C: chain ends. Non-standard residues stand in square brackets, D forms with d. Residues, ends and D or L forms follow the SMILES beside them. Chains are numbered I, II in the order given. *: point of attachment. Actinocin(9to1) = Cc1c2oc3c(C)ccc(C(=O)[*:1])c3nc-2c(C(=O)[*:2])c(N)c1=O; NMeV = CN[CH](C(=O)O)C(C)C; Nva = CCC[C@H](N)C(=O)O; Cbz = O=C(OCc1ccccc1)*; Sar = CNCC(=O)O

Columns and labels:
[1] = Quantitative High-Throughput drug screen in 47 multiple myeloma cell lines against the NCATS MIPE library collection: Karpas25_ECACC cell viability assay (AID 1918968; note: nearly all actives have a fitted effect of over 35% in size)
How it was run: (§1)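 Myeloma cell lines, 500 cells per well, exposed to MIPE 4.0 library compounds for 48 h at 37C, 5% CO2. Viability from ATP by CellTiter-Glo luminescence; normalised to DMSO (100%) and media-only (0%) wells.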

[2] = Quantitative High-Throughput drug screen in 47 multiple myeloma cell lines against the NCATS MIPE library collection: KMS27_JCRB cell viability assay (AID 1918970); conditions: KMS27 myeloma cells, CellTiter-Glo ATP viability, 48 h; viability (% of DMSO): at 45.8 µM (top of the series); note: nearly all actives have a fitted effect of over 30% in size
How it was run: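 KMS27_JCRB myeloma cells, 500 per well, exposed 48 h at 37 C, 5% CO2 to MIPE 4.0 compounds. Viability from ATP by CellTiter-Glo luminescence, normalized to DMSO (100%) and medium-only (0%) wells.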

[3] = Quantitative High-Throughput drug screen in 47 multiple myeloma cell lines against the NCATS MIPE library collection: KMS12BM_JCRB cell viability assay (AID 1918971); note: nearly all actives have a fitted effect of over 35% in size
How it was run: (§2)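 Inhibition of cell viability is measured here. Each line was plated at 500 cells per well, treated with MIPE 4.0 drugs, kept 48 hours at 37C, then assayed for ATP content by CellTiter-Glo luminescence.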

[4] = Quantitative High-Throughput drug screen in 47 multiple myeloma cell lines against the NCATS MIPE library collection: KMS12PE_JCRB cell viability assay (AID 1918972); note: nearly all actives have a fitted effect of over 30% in size
How it was run: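 qHTS of the MIPE 4.0 collection: 500 myeloma cells/well, 48 h drug exposure at 37C in 5% CO2, then CellTiter-Glo for 5 min at room temperature before luminescence reading.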

[5] = Quantitative High-Throughput drug screen in 47 multiple myeloma cell lines against the NCATS MIPE library collection: KMS20_JCRB cell viability assay (AID 1918973); note: nearly all actives have a fitted effect of over 45% in size
How it was run: as §1

[6] = Quantitative High-Throughput drug screen in 47 multiple myeloma cell lines against the NCATS MIPE library collection: KMS26_JCRB cell viability assay (AID 1918975); note: nearly all actives have a fitted effect of over 45% in size
How it was run: as §2

[7] = Quantitative High-Throughput drug screen in 47 multiple myeloma cell lines against the NCATS MIPE library collection: MMM1_PLB cell viability assay (AID 1918976); note: nearly all actives have a fitted effect of over 35% in size
How it was run: (§3)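 Viability after 48 h drug exposure was measured as ATP-dependent luminescence. Cells, 500 per well, sat at 37 °C under 5% CO2; DMSO wells set 100%, media-only wells 0%.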

[8] = Quantitative High-Throughput drug screen in 47 multiple myeloma cell lines against the NCATS MIPE library collection: MOLP8_DSMZ cell viability assay (AID 1918977); note: nearly all actives have a fitted effect of over 45% in size
How it was run: as §3

[9] = Quantitative High-Throughput drug screen in 47 multiple myeloma cell lines against the NCATS MIPE library collection: NCIH929_DSMZ cell viability assay (AID 1918978); note: nearly all actives have a fitted effect of over 35% in size
How it was run: as §3

[10] = Quantitative High-Throughput drug screen in 47 multiple myeloma cell lines against the NCATS MIPE library collection: KMS21BM_JCRB cell viability assay (AID 1918974); conditions: ATP luminescence, 48 h; viability: at 45.8 µM (top of the series)
How it was run: as §1
Potency is the fitted concentration of half-maximal effect.

SMILES	Potency [1]	Potency [2]	Potency [3]	Potency [4]	Potency [5]	Potency [6]	Potency [7]	Potency [8]	Potency [9]	Potency [10]
NC(=O)Nc1sc(-c2ccc(F)cc2)cc1C(N)=O	418 nM (active)	166 nM (active)	4180 nM (active)	935 nM (active)	1660 nM (active)	2960 nM (active)	3320 nM (active)	13200 nM (active)	20.9 nM (active)	
COc1cc(O)c2c(c1)C1OC1C[C@H](O)[C@H](O)C(=O)C=CC[C@H](C)OC2=O (stereo partly drawn)	3320 nM (active)	7430 nM (active)	1480 nM (active)	11800 nM (active)	1180 nM (active)	1870 nM (active)	18700 nM (active)	418 nM (active)	1480 nM (active)	
CC(C)Oc1ccc(C(=O)N[C@H](CNC(=O)CN(C)C)Cc2ccc(-c3cn4cccc([C@H](C)O)c4n3)cc2)cc1Cl	132 nM (active)	833 nM (active)	743 nM (active)	469 nM (active)	235 nM (active)					
CC(=O)NCC(=O)N1[C@H]2CC[C@H]1c1cc(Nc3ncc(C(F)(F)F)c(NC4CCC4)n3)ccc12	1870 nM (active)	166 nM (active)	9350 nM (active)	105 nM (active)	1320 nM (active)	5260 nM (active)	1660 nM (active)	2640 nM (active)	935 nM (active)	
Oc1cc(-c2nc(-c3ccccc3)[nH]c2-c2ccncc2)ccc1Cl	2960 nM (active)	2640 nM (active)	20900 nM (active)	14800 nM (active)	8330 nM (active)	16600 nM (active)	18700 nM (active)	16600 nM (active)	3720 nM (active)	3320 nM (active)
CCc1ccc(C(=O)Nc2cc(CN3CCN(C)CC3)cc(C(F)(F)F)c2)cc1C#Cc1cnc2ccnn2c1	8330 nM (active)	5900 nM (active)	14800 nM (active)	5260 nM (active)	3720 nM (active)	16600 nM (active)	23500 nM (active)	18700 nM (active)	10500 nM (active)	
CCC[C@@H](C=O)NC(=O)[C@H](CC(C)C)NC(=O)[C@H](CC(C)C)NC(=O)OCc1ccccc1 (Cbz-Leu-Leu-[Nva]-aldehyde)	296 nM (active)	332 nM (active)	1050 nM (active)	296 nM (active)	187 nM (active)	1320 nM (active)	3720 nM (active)	1180 nM (active)	296 nM (active)	
C[C@H](NCc1ccc(OCc2cccc(F)c2)cc1)C(N)=O	2350 nM (active)	1660 nM (active)	8330 nM (active)	1870 nM (active)	2350 nM (active)	18700 nM (active)	11800 nM (active)	2640 nM (active)	2640 nM (active)	
Cn1cc(-c2cnn3c(N)c(Br)c([C@H]4CCCNC4)nc23)cn1	662 nM (active)	1480 nM (active)	2960 nM (active)	3720 nM (active)	1480 nM (active)	8330 nM (active)	662 nM (active)	833 nM (active)	833 nM (active)	833 nM (active)
COc1cc(C=CC(=O)CC(=O)C=Cc2ccc(O)c(OC)c2)ccc1O	960 nM (active)	3030 nM (active)	19100 nM (active)	7620 nM (active)	6050 nM (active)	48100 nM (active)	38200 nM (active)	9590 nM (active)	3400 nM (active)	
CNC(=O)c1ccc(Nc2cc(Nc3ccccc3S(=O)(=O)C(C)C)c3cc[nH]c3n2)nc1	590 nM (active)	2090 nM (active)	16600 nM (active)	1180 nM (active)	935 nM (active)	18700 nM (active)	11800 nM (active)	10500 nM (active)	935 nM (active)	418 nM (active)
Cc1c2oc3c(C)ccc(C(=O)NC4C(=O)NC(C(C)C)C(=O)N5CCCC5C(=O)N(C)CC(=O)N(C)C(C(C)C)C(=O)OC4C)c3nc-2c(C(=O)NC2C(=O)NC(C(C)C)C(=O)N3CCCC3C(=O)N(C)CC(=O)N(C)C(C(C)C)C(=O)OC2C)c(N)c1=O (stereo not drawn) (I: TVP[Sar][NMeV] / II: TVP[Sar][NMeV]; ester I:1-I:C, II:1-II:C; linker I:N-II:N via Actinocin(9to1); configuration not given here)	inactive	inactive	inactive	inactive	inactive	inactive	inactive	inactive	inactive	inactive
